# Screening results deposited in PubChem by The Scripps Research Institute Molecular Screening Center.
# FBW7 activator = human FBW7 E3 ligase activation, primary screen | 650,000 tested, 0.13% active | Q969H0 | AlphaScreen FBW7–phospho-cyclin E peptide binding, activator screen | normalized activity (activation), % at 26.1 µM | AID 1259310; in the data active = normalized activity above about 1.9%;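 also: purified mutant Fbw7 with reduced substrate affinity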
# GPR151 ag = activates the human receptor GPR151 | 650,000 tested, 1% active | PathHunter beta-arrestin GPR151 cells, luminescence | Q8TDV0 | activation, % at 11.2 µM | AID 1508602; in the data active = activation above about 4.9%;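 also: 0% = median of compound wells and 100% = cells with positive control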
# TEAD-YAP inh = TEAD-YAP interaction inhibition. 640,000 tested, 1.4% active. inhibition, % at 9.12 µM. AID 1259422. HEK-TIYL cells, TEAD-Gal4/YAP UAS-luciferase luminescence; in the data active = inhibition above about 32%;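 also: 0% = median of test compound wells and 100% = reference inhibitor wells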
# MITF primary = inhibitors of human MITF. O75030. inhibition, % at 2.6 µM. AID 1259374. 650,000 tested, 0.91% active. AlphaScreen MITF homodimerization, bead proximity signal; in the data active = inhibition above about 50%;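 also: 0% = vehicle wells with protein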
# Target sequence (O75030 whole entry, looked up): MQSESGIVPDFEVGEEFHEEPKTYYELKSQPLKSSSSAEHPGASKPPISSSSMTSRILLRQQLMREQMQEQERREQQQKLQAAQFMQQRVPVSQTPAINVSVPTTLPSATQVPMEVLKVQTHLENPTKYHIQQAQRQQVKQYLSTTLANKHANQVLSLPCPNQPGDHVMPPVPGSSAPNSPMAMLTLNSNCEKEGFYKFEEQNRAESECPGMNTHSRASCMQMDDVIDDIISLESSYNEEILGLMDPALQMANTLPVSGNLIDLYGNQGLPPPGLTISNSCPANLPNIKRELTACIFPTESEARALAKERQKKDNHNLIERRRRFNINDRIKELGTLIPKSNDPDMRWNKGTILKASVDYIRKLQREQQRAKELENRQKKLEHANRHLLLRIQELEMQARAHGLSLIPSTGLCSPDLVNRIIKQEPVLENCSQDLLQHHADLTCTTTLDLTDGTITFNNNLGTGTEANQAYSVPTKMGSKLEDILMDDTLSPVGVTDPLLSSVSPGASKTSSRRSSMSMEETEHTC
# GPR151 conf act = confirmation of human GPR151 activators; shares compounds with GPR151 ag; GPR151 PathHunter beta-arrestin cells, luminescence, 90 min; % of EA-reagent control over plate median; activation, % at 11.2 µM; 6,700 tested, under 10 active; AID 1508609;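 active = mean percent activation across replicates above the confirmation screen cutoff of 4.91%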
# GPR119 counter = GPR119 activation, counter-screen for GPR151 activators. shares compounds with GPR151 ag. GPR119 PathHunter beta-arrestin cells, luminescence, 90 min; 0 = compound-well median, 100 = enzyme-acceptor control. activation, % at 11.2 µM. 6,700 tested, 0.3% active;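 active = mean percent activation in the counterscreen above 29.09%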;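 also: counterscreen on off-target GPR119 to flag nonselective hits from the GPR151 activator screen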
# The depositor's hits bear a star; x = no result shown; ! = a repeat was not active. An excerpt weighted towards active compounds, which were near 3.5% of everything screened.
SMILES,FBW7 activator,GPR151 ag,TEAD-YAP inh,MITF primary,GPR151 conf act,GPR119 counter
COc1cccc(-n2c(SCC(=O)Nc3nccs3)nnc2-c2cccnc2)c1,0,-1,-3,4,x,x
Cc1ccccc1C1CC(=O)Nc2cc3c(cc21)OCO3 (stereo unspecified),0,6.0*,6,11,0,6
Cc1cc(C)cc(N=C2NC(=O)/C(=C/c3ccc(Cl)cc3)S2)c1,0,0,6,25,x,x
N#Cc1cc2c(nc1SCc1ccc([N+](=O)[O-])cc1)CCCCC2,0,6.1*,2,-1,0,-9
CN(C)/C=N/c1ncc(C(=O)c2sccc2Br)s1,0,-4,-64,-2,x,x
CC(=O)NS(=O)(=O)c1ccc(NC(=O)COc2ccc(Br)cc2)cc1,0,5.8*,6,7,-1,-12
CNC(=O)c1ncccc1Nc1cc(Nc2ccc3[nH]ncc3c2)ncc1C(F)(F)F,0,1,9,3,x,x
COc1ccc(C2C(C(=O)OC3CCCC3)=C(C)NC3=C2C(=O)CC(C)(C)C3)cc1 (stereo unspecified),0,0,-6,4,x,x
COc1ccc(NC2=CC(=O)CCC2)c(OC)c1,0,7.8*!,-6,5,1,8
CC(=O)Nc1ccc(-c2cnc3cccc(-c4ccncc4)c3c2)cc1,0,5.0*,-13,13,0,-9
CN(C)CC(=O)Nc1cccc(CN(C(=O)c2nc3ccc(-c4cn[nH]c4)cc3s2)C2CC2)c1,-1,0,0,-4,x,x
COc1ccc(C(=O)N2CCN(C(=O)c3cccnc3)CC2)cc1,0,0,7,6,x,x
CCOC(=O)c1c(NC(=O)CSc2nnc3ccccn23)sc2c1CCCC2,0,6.8*,-2,11,1,6
CN(C)c1cccc(Nc2nc(NCCO)c3ncn(-c4ccsc4)c3n2)c1,0,-2,8,17,x,x
COC(=O)c1ccc(COC(=O)c2ccc(OC)cc2)cc1,0,-2,2,2,x,x
COCCNC(=O)Cc1ccc(F)cc1,0,5.4*,-6,0,0,-5
CCOC(=O)CSc1nc2c(sc(=S)n2Cc2ccccc2)c(=O)n1Cc1ccccc1,0,6.0*,-14,-10,0,-4
CCCN(C(=O)c1cccc(N)c1)c1c(C)n(C)n(-c2ccccc2)c1=O,0,5.5*,7,16,0,11
O=C1C2CCCCC2C(=O)N1c1ccc(Cl)c(Cl)c1 (stereo unspecified),1,1,4,4,x,x
Cc1sc(NC(=O)c2ccc(S(=O)(=O)N(C)c3ccccc3)cc2)nc1-c1ccccc1,0,3,2,0,x,x
CCOC(=O)C1CCN(CCC(=O)Nc2ccc(Br)c(C)c2)CC1,2,10*,-9,9,0,-8
CCOC(=O)c1ccccc1C(=O)N1CCOCCN(C(=O)c2ccccc2C(=O)OCC)CCOCC1,0,-1,-6,8,x,x
CCn1c(N)c(C(=O)N2CCCCC2)sc1=S,0,5.4*,0,10,0,0
COc1cc(NC(=O)NC(C)C)c2ncccc2c1,0,-2,21,8,x,x
CCc1cccc(NC(=O)/C=C/C(=O)O)c1,0,5.2*,-1,-5,0,-5
SMILES,FBW7 activator,GPR151 ag,TEAD-YAP inh,MITF primary,GPR151 conf act,GPR119 counter
COc1ccccc1N/N=C(\C)c1ccc([N+](=O)[O-])o1,0,5.7*,21,5,1,5
Cc1ccc2c(c1)-c1c(ssc1=S)C(C)(C)N2C(=O)c1ccccc1Cl,-1,6.2*,-4,29,0,24
COc1ccc(Nc2ncnc3c2c(-c2ccccc2)cn3-c2cccc(Cl)c2)cc1Cl,0,1,4,5,x,x
Cc1ccc(S(=O)(=O)N2CCN(Cc3cccc(C)c3)CC2)cc1,0,0,-6,3,x,x
COc1ccccc1C(=O)Nc1ccnn1C1CCN(C2CCCCC2)CC1,0,5.1*,-3,5,1,10
CCCCn1c(O)c(Nc2ccc3c(c2)=NC(=O)N=3)c2ccccc21,0,6.8*,2,1,1,11
CC(C)c1onc(C(=O)Nc2cccc(C(F)(F)F)c2)c1[N+](=O)[O-],1,-1,2,15,x,x
CC(=O)C(C)Oc1cc(O)c2c(=O)cc(-c3ccccc3)oc2c1 (stereo unspecified),0,0,-22,0,x,x
Cc1nc(CN2CCN(S(C)(=O)=O)CC2)cs1,0,0,-17,-26,x,x
Cc1ccc(NC(=O)c2ccc(F)cc2C)cc1,0,5.3*,-21,3,0,-3
C#CCOc1ccc(/C=N/NC(=O)CC#N)cc1OC,0,-2,-12,37,x,x
O=C(O)c1ccc2c(c1)C(=O)N(c1ccc(C(=O)Nc3cccc(O)c3)cc1)C2=O,0,-4,22,-3,x,x
CN(C)N1C(N)=C(C#N)C(c2ccc3ccccc3c2)C2=C1CCCC2=O (stereo unspecified),0,5.9*,2,1,0,16
COc1ccc(OC(C)C(=O)Nc2cc(Cl)ccc2C)cc1 (stereo unspecified),1,9.3*,15,6,-1,-4
CCOC(=O)C1CCN(C(=O)Nc2ccc(Cl)cc2Cl)CC1,0,5.4*,-2,-8,0,-2
O=C(c1cccnc1)N1CCN(Cc2ccc3ccccc3c2)CC1,0,-1,7,37,x,x
CCNC(=O)c1sc2cc(C)ccc2c1Cl,0,6.4*,-28,9,-1,-5
CCOc1cc(S(=O)(=O)NC2CC(C)(C)NC(C)(C)C2)c(C)cc1C,0,-1,-3,8,x,x
NC(=O)CSc1nnc(Cc2ccccc2)n1-c1ccc(F)cc1,0,6.0*,5,-3,1,-7
CCN(CC)c1nc(C)nc2sc(C(=O)Nc3cc([N+](=O)[O-])ccc3OC)c(C)c12,0,0,3,2,x,x
Cc1ccc(N2C(=O)C(Cl)=C(N3CCCCC3)C2=O)cc1,0,7.5*,7,-12,-1,-2
CN(C)C(=O)CN1CCN(c2nc3nonc3nc2N2CCCCCC2)CC1,0,4.9*,3,8,0,5
CC(C)(Oc1ccc(Cl)cc1)C(=O)NCCS(=O)(=O)N1CCc2ccccc21,0,2,6,1,x,x
CCOc1ccccc1NC(=O)CN1C(=O)CCSc2ccccc21,0,-1,12,13,x,x
Cc1[nH]c2ccccc2c1C(c1ccncc1)N1CCC(C)CC1 (stereo unspecified),0,0,-2,-1,x,x
NC(CCCCNC(=O)c1ccccc1)C(=O)O (stereo unspecified),0,5.0*,5,7,-1,-10
CCNCC(=O)Nc1ccccc1C(F)(F)F,1,0,-8,10,x,x
